High-throughput results from PubChem.
The list is not random: actives were taken first. Their share in the collection is about 3.3%.
PMP22 txn = modulators of PMP22 gene transcription in S16 Schwann cells. S16 Pmp22-F2sN Schwann cells, FLuc/NLuc coincidence luminescence, 24 h. Potency, µM (doses to about 57.5 µM), for the others: top-dose activity change, negative = inhibition, most hits filed as inhibitors. hit rate 2% among 43,000; active = clear falling dose curves in both reporters; inconclusive = both reporters move, but less clearly or upward; inactive = either reporter flat; the % is the NLuc reporter signal; note: % is set by controls: 0 for no effect and ±100 for the full control effect
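Luminescent read-out of sequential FLuc and NLuc signals from a reporter embedded in the Pmp22 3' UTR of S16 Schwann cells, taken after 24 h compound exposure at 37C; compounds reducing both signals score as inhibitors of expression.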
FH mod = Identification of activators of human fumarate hydratase by quantitative high-throughput screening; FH coupled MDH/diaphorase resazurin fluorescence, 15 min; AID 1347055, 2019; Potency, µM (top dose mostly 79.9 µM), for the others: at the highest dose activity change, negative = inhibition, actives largely listed as inhibitors; Fumarate hydratase, mitochondrial (Homo sapiens), P07954; hit rate 0.22% among 54,000; note: % is set by controls: 0 for no effect and ±100 for the full control effect; the screen sought activators but most active calls are inhibition curves; nearly all actives have a fitted effect of over 45% in size
Target sequence (P07954 whole entry, looked up): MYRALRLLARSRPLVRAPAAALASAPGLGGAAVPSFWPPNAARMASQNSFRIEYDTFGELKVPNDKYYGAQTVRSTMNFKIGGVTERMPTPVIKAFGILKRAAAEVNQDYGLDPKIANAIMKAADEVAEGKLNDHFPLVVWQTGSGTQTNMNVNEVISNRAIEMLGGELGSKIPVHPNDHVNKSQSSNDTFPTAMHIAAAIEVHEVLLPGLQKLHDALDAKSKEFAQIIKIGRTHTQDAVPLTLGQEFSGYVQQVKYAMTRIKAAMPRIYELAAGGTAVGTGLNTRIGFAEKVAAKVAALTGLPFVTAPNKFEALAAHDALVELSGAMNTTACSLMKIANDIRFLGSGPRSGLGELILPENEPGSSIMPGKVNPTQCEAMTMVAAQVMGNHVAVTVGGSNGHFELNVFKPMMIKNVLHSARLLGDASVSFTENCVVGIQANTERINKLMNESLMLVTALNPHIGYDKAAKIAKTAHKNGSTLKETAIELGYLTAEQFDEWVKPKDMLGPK
HTT prom inh = inhibits huntingtin promoter activity | hit rate 0.93% among 48,000 | HEK293 HTT promoter firefly luciferase reporter, 24 h | Potency, µM (doses to about 57.5 µM), for inactives: at the highest dose activity change, negative = inhibition, usual class: inhibitors; note: nearly all actives have a fitted effect of over 50% in size
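HEK293 Fluc reporter, 2,500 cells/well, 24 h pre-culture; cpds up to 57.5 uM final, 24 h 37 degrees C; Dual-Glo, 10 min RT; normalized vehicle = 0%, zero RLU = -100%.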
S16 F2sN tox = cytotoxicity in S16 Pmp22-F2sN Schwann cells | S16 Pmp22-F2sN Schwann cells viability, CellTiter-Glo, 24 h | Potency, µM (highest dose often 57.5 µM), without a hit: top-dose activity change, negative = cytotoxicity, usual class: cytotoxic | hit rate 0.48% among 43,000; note: % is set by controls: 0 for no effect and ±100 for the full control effect; nearly all actives have a fitted effect of over 65% in size
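S16 Pmp22-F2sN Schwann cells (500-1,000/well) in phenol-red-free DMEM with 10% FBS received 23 nL compound by pin tool for 24 h at 37 °C. Viability was then read as CellTiter-Glo luminescence after 15 min at room temperature.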
pS6 MEF inh = inhibitors of mTORC1 signaling in Tsc2-/- p53-/- MEF cells. AID 493208. hit rate 0.78% among 44,000. Tsc2-/- p53-/- MEF, phospho-rpS6 immunofluorescence/PI, 24 h. Potency, µM (series often up to 38.3 µM), for inactives: top-dose activity change, negative = inhibition, hits mostly inhibitors;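 note: plate controls were DMSO for no effect and rapamycin for full effect; nearly all actives have a fitted effect of over 50% in size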
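Compounds act on Tsc2-/-, p53-/- fibroblasts carrying an empty vector for 24 h before fixation and dual staining for phospho-S6 and DNA (propidium iodide). Values are percentages of cells above a rapamycin-defined pS6/PI threshold.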
HTT-AS act = activators of huntingtin-antisense promoter activity. Potency, µM (highest dose often 57.5 µM), without a hit: at the top dose activity change, positive = activation, most hits filed as activators. hit rate 0.24% among 48,000. AID 1508624. HEK293 HTT-AS promoter firefly luciferase reporter, 24 h; response scale: percent change from vehicle, -100% = no light; note: nearly all actives have a fitted effect of over 55% in size
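Firefly luciferase readout (Dual-Glo, 10 min RT) after 24 h, 37 °C compound exposure (final up to 57.5 uM) of HEK293 reporter cells cultured 24 h beforehand; PTC124 at 50 uM final as control inhibitor; activity scaled vehicle 0%, zero RLU -100%.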
Active calls of the source: *; ? = inconclusive; nt = no result shown; ! = not confirmed by another sample; [ ] = dose if it differs, or a comment. Unless noted, calls come from the whole dose curve; as a rule, active = well fitted curve in the direction sought with a large enough effect; inconclusive = small, poorly fitted or top-dose-only effect, or another doubt; inactive = no such curve, though single readings can be large; an effect the other way counts as inactive or inconclusive. Potency is the fitted concentration of half-maximal effect.

SMILES	PMP22 txn	FH mod	HTT prom inh	S16 F2sN tox	pS6 MEF inh	HTT-AS act
CC(=O)N[C@H]1[C@H](O[C@H]2CC[C@@]3(C)C(CC[C@]4(C)C3CC=C3C5CC(C)(C)CC[C@]5(C(=O)O)C(O)C[C@]34C)C2(C)C)O[C@H](CO[C@@H]2O[C@H](C)[C@H](O)[C@H](O)[C@H]2O[C@@H]2OC[C@@H](O)[C@H](O)[C@H]2O)[C@@H](O)[C@@H]1O (some centres undefined)	nt	1%[20.6 µM]	nt	nt	nt	nt
CCOc1ccc(Cn2c(=O)oc3ccccc32)cc1	-10%	2%	8%	12%	-7%	-7%
COc1ccc(CC(=O)Nc2sc3c(c2C(=O)Nc2ccccc2)CCCCC3)cc1	?	-2%	?	?	4.6µM*	-35%
Cc1cc(Nc2nc(NC(C)c3ccc(F)cc3)c(C#N)cc2F)n[nH]1 (centres undefined)	nt	-9%	nt	nt	nt	nt
Clc1ccc(Cn2c(Cc3ccccc3)nc3ccccc32)cc1	nt	-19%	nt	nt	nt	nt
O=C1NC(=O)C(c2cn3c4c(cccc24)CCC3)C1c1c[nH]c2ccccc12 (centres undefined)	nt	-7%	nt	nt	nt	nt
C=C1C(=O)OC2/C=C(\CO)CC/C=C(\C=O)C(OC)C(OC(=O)C(C)CC)C12 (centres undefined)	nt	-5%[53.3 µM]	nt	nt	nt	nt
C=CC(=O)N1CCN(C(=O)CNc2cc(I)c(Cl)cc2O)CC1	nt	-7%	nt	nt	nt	nt
O=C(C1CCC(CNS(=O)(=O)c2cccs2)CC1)N1CCN(c2ccc(Cl)cc2)CC1 (centres undefined)	?	-25%	4µM*	-29%	-2%	-76%
O=c1oc2ccccc2n1CCCOc1ccccc1Cl	-5%	-1%	22%	12%	-2%	7.9µM*
NCCCCN(Cc1nc2ccccc2[nH]1)[C@H]1CCCc2cccnc21	nt	7%[53.3 µM]	nt	nt	nt	nt
COc1ccc(-c2nc(CSCC(=O)N3CCN(c4ccc(F)cc4)CC3)c(C)o2)cc1	?	-14%	13µM*	?	-22%	-51%
CCN1CCN(C(=O)Cn2ncc3c4ccccc4n(Cc4c(C)cc(C)cc4C)c3c2=O)CC1	?	-19%	-13%	?	16µM*	-21%
CC(C)c1ccc(NC(=O)c2ccc3c(c2)CCCN3S(C)(=O)=O)cc1	?	-20%	10µM*	-7%	?	-31%
Cc1cc(C)c(Cn2c3ccccc3c3cnn(CC(=O)N4CCCCC4)c(=O)c32)c(C)c1	-24%	-17%	?	6%	0%	-24%
COc1ccc(NC(=O)Cn2c(=O)n(CCCC(=O)NCc3ccccc3OC)c(=O)c3ccccc32)cc1Cl	?	-3%	-27%	21%	?	-30%
CCOc1cc(CNCCSc2nnnn2C)cc(Cl)c1OCc1ccc(Cl)cc1	?	?	?	-12%	16µM*	-54%
Cc1cc2c(C(C)C)c(O)c(O)c(C=O)c2c(O)c1-c1c(C)cc2c(C(C)C)c(O)c(O)c(C=O)c2c1O	nt	28µM*!	?	nt	nt	-89%
CCC1CCc2nc3sc(C(=O)Nc4ccc(C)cc4)c(N)c3cc2C1 (centres undefined)	-16%	1%	6%	3%	18µM*	-3%
O=C(Nc1ccccc1Br)NC1CCN(c2ccc(C(F)(F)F)cn2)C1 (centres undefined)	nt	-3%	nt	nt	nt	nt
